The values that follow come from the supplement of paper PMC6555819.

In the assay the test system is PPARa:RXRa (NR concentration 270 nM, RXRa partner concentration 90 nM). The experiment in a line: PBM binding z-score (relative to random genomic background probes); higher = stronger binding; sequences stand for … in GC…GCGATTGACAGCGTAGAATGAAGG
How it is done:
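Protein-binding microarray (Agilent 4x180K custom design, double-stranded 60-nt probes: 5' GC cap, 34-nt variable region, 24-nt constant primer region; full probe sequence given). Purified or IVT nuclear receptor:RXRα heterodimers (3:1 NR:RXRα, mostly 270:90 nM) or homodimers were incubated for 1 h in PBS with 2% milk and no ligand, then detected with Alexa488 antibodies. Fluorescence from o1-orientation probes (~5 replicates averaged) was converted to z-scores against 500 random hg19 background probes. Variable regions are seed direct-repeat (DR0–DR5) sites, all their single-nucleotide variants and half-site ablations.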
Take CTACCAAGGTCAACAAGGTCGTTGATTACTATTC: the PBM binding z-score stood at 6.16.

The sequence CTATGTGGGTTAAGGGGGTCATTCAGTTTGAAAG showed a PBM binding z-score of 6.22.

As to TCTCGGAGGACACCAAAGGTCAGAGCTCGACATC, the PBM binding z-score was found to be 3.65.

Regarding CGAACGAGGTCAAAGGACAGTGAAAGGCGACGTA, the PBM binding z-score stood at 6.37.

In turn, CCTACTGGGCCAAAGAGGTCATTGATGCCGATAA registered a PBM binding z-score of 4.55.

In the case of TAGCCGAGGTCATTCAGGGGCCAGTATAGAAAGC, the PBM binding z-score is 6.23.

In turn, CGTCCGAGGTCATAGGAGGTCAGTGAAGACAGAT registered a PBM binding z-score of 6.37.

Turning to GCTTACAGGTCAAAGGTTATAGCATGAATAGAAT, the PBM binding z-score was found to be 7.1.

For ATATGTAGGTTATCGGGTCATACAGTTTGCGCAT, the PBM binding z-score is 5.09.

The sequence GCTTAAGGGTCAAAGGTTATAGCATGAATAGAAT gave a PBM binding z-score of 7.18.

The sequence CGTCCAAGGTCAGCGGGTCAGTGAAAGCGACGTG came in with a PBM binding z-score of 4.79.

Sequence GGAACGAGGTCATTCGAGTTGATAGCATGGCGAT showed a PBM binding z-score of 5.98.

The sequence TTGCCTAGGTCATTGGGCCAGTATAGTACGCATC showed a PBM binding z-score of 3.86.

AGTCAAAGTTTATCTAGGTAACGTAAGATATGCT returned a PBM binding z-score of 2.17.

In the case of CAAACAAGGTCAAAGGTCAAAGTCGAGCCAACCA, the PBM binding z-score was 7.41.

The sequence ATATGTAGGTTGGGGTCATTCAGAAAGTAGGGAA showed a PBM binding z-score of 6.11.

On to TAGCCTAGGTCATTCAGGGGCCAGCATAGAAAGC, for which the PBM binding z-score came out at 3.89.

As to GATATAGGGTCAGCTAGAGGCCAGAGTATGGAAA, the PBM binding z-score amounted to 4.76.

With GCTGCGAGGTCAACTGATGGTCAGCTAAAGCTCG, the PBM binding z-score turned out to be 6.02.

For CGTCAAAGTTCAACTAAGGTTACGTAAAGCACGC, the PBM binding z-score amounted to 5.63.

As for CAAACTAGGTCACAGTGGTCAAAGTCCGTGCGTA, the PBM binding z-score is 5.

As for GGAACGAGGGCATTCGAGTTCATAGCATGGCGAT, the PBM binding z-score was 2.7.

GATACAGGGTCAGCTACAGGCCAGAGTATGGAAA showed a PBM binding z-score of 4.88.

ACTTAAGGGTCAACGAGGTTATAGCACGCGTATA gave a PBM binding z-score of 6.46.

Turning to TCTTGTAGATCAACAGGAGGTTAATAAAGATCGA, the PBM binding z-score was 1.23.

Regarding TCTGCTAGGTCAACGTTGGTCAGCTAATCTGCTA, the PBM binding z-score was found to be 3.2.

GTTACAGGGTCAAGGCCAGAGTACGCGTATTGAT displayed a PBM binding z-score of 5.59.

AGAATGGGGTTACCAAAGATCAGGGAAACGCTTG displayed a PBM binding z-score of 5.05.

Take AGAATGGGGTTATACGTAGATCAGGGAAGAAAGT: the PBM binding z-score was determined as 5.16.

With ATCAAAAGGTCGAGGTGAGTATAGAGAAAGGGAA, the PBM binding z-score amounted to 4.75.

Regarding TAGCCTAGTTCATGCGGGCCAGTATAGTGTCGGC, the PBM binding z-score stood at 0.278.

CGCACTAGGTCATCCAGGACAGTGAATACATTGA returned a PBM binding z-score of 4.49.

CCTAGCAGGCCAATCTAGGTCACTCAAGGCTTGA yielded a PBM binding z-score of 3.15.

In the case of AGAATGAGGTCAAGATCAGGGAAACAGAATACAT, the PBM binding z-score is 6.42.

With CATACAGGGTCGGCTAGGCCAGAGTAGGGACGGC, the PBM binding z-score was determined as 0.514.

In the case of CAAAATAGGTCAAAGGTCAAAGTCGAGCCAACCA, the PBM binding z-score stood at 7.93.

For the sequence AATACAGGGTCATCGTAGGTCAGAGTACGCACAG, the PBM binding z-score came to 6.23.

AATACAGGGTGACTAGGCCAGAGTAGGTACGAAT showed a PBM binding z-score of 1.7.

On to TAGCCTAGGTCATGCGGCCCAGTATAGTGTCGGC, for which the PBM binding z-score turned out to be 3.52.

CGTCCAAGGTCAATGCTAGATCAGTGAAAGCATT returned a PBM binding z-score of 4.78.
